This passage reports composite z-score and z-score results from PubChem BioAssay.

Assay [1] has as its system PRMT1 (protein arginine N-methyltransferase 1). Description: PRMT1 binders on small-molecule microarrays, primary screen, biochemical, small-molecule microarray, 635 nm fluorescence (AID 1088).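 Further: binding of Prmt1 protein to compounds spotted on small-molecule microarray slides.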 The note with it: small-molecule microarray binding, higher = more signal.
The nature of assay [2]: yeast growth modulation, basal conditions, primary screen, YJM789 clinical isolate, OD600, 24 h (AID 1089).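 Further: growth of clinical yeast isolate S. cerevisiae YJM 789 seeded 1000 cells per well; test concentration not given here.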 The note with it: S. cerevisiae YJM789 growth, higher = more signal, called active from +8 up or from −8 down.
A short description of assay [3]: fission yeast growth modulation, primary screen, strain 972, OD600, 24 h, no modulator (AID 1090).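 Further: basal condition with compound alone and no growth modifier present; test concentration not given here.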 The following applies: S. pombe 972 growth, higher = more signal, called active from +8 up or from −8 down.
The nature of assay [4]: S. cerevisiae growth modulation with rapamycin, primary screen, strain BY4716, OD600, 96 h (AID 1091). Further: test concentration not given here. The following applies: higher = more signal, called active from +8 up or from −8 down.
Assay [5] deals with Torsin-1A-interacting protein 2 (Homo sapiens) (UniProt Q8NFQ8). As to the kind of experiment: LULL1 binders on small-molecule microarray, primary screen, cell lysate, human LULL1 lysate, 635/667 nm fluorescence (AID 1092).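 Further: probe is lysate of COS7 cells overexpressing human LULL1; score merges per-feature 667 nm fluorescence with signal-to-noise.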 The following applies: hLULL1 lysate binding, 635 nm fluorescence, higher = more signal.
Chain of Torsin-1A-interacting protein 2 (Homo sapiens) (Q8NFQ8 whole entry, looked up): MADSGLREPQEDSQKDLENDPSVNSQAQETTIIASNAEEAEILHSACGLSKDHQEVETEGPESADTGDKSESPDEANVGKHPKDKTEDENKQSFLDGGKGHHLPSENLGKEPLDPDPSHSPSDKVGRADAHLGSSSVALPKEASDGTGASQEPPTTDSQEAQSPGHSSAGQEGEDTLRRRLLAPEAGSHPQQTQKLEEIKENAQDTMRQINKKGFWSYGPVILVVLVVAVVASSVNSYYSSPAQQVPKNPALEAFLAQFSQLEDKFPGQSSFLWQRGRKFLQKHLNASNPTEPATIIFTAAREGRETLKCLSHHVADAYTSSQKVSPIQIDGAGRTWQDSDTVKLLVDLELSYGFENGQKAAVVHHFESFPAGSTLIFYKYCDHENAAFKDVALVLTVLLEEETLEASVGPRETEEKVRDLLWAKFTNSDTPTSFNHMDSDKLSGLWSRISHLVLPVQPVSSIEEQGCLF
Assay [6] is described as follows: E. coli growth modulation, two-sided OD650, primary screen, E. coli filamentation project, strain DRC41, 24 h (AID 1093).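 Further: MC1000 strain lacking acrAB efflux and sulA so SOS filamentation is blocked; test concentration not given here.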 The note with it: OD650, 24 h, higher = more signal, called active from +8 up or from −8 down.
The nature of assay [7]: small-molecule microarray binders of probe aLefty2, primary screen, biochemical, biotinylated probe, 635/667 nm fluorescence (AID 1094).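 Further: score merges spot fluorescence near 667 nm with spot signal-to-noise ratio.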 The following applies: higher = more signal.
In assay [8] the test system is Noggin (protein binding on small-molecule microarray). As to the kind of experiment: Noggin binders on small-molecule microarray, primary screen, biochemical, 635/667 nm fluorescence (AID 1095).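 Further: score merges 667 nm feature fluorescence with signal to noise over triplicate slides.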 The following applies: 635 nm fluorescence, higher = more signal.
The target in assay [9] is Neurogenic locus notch homolog protein 3 (Homo sapiens) (UniProt Q9UM47). Description: NOTCH3 binders on small-molecule microarray, primary screen, biochemical, 635/667 nm fluorescence (AID 1096). The note with it: NOTCH3 binding, 635 nm fluorescence, higher = more signal.
Chain of Neurogenic locus notch homolog protein 3 (Homo sapiens) (Q9UM47 whole entry, looked up): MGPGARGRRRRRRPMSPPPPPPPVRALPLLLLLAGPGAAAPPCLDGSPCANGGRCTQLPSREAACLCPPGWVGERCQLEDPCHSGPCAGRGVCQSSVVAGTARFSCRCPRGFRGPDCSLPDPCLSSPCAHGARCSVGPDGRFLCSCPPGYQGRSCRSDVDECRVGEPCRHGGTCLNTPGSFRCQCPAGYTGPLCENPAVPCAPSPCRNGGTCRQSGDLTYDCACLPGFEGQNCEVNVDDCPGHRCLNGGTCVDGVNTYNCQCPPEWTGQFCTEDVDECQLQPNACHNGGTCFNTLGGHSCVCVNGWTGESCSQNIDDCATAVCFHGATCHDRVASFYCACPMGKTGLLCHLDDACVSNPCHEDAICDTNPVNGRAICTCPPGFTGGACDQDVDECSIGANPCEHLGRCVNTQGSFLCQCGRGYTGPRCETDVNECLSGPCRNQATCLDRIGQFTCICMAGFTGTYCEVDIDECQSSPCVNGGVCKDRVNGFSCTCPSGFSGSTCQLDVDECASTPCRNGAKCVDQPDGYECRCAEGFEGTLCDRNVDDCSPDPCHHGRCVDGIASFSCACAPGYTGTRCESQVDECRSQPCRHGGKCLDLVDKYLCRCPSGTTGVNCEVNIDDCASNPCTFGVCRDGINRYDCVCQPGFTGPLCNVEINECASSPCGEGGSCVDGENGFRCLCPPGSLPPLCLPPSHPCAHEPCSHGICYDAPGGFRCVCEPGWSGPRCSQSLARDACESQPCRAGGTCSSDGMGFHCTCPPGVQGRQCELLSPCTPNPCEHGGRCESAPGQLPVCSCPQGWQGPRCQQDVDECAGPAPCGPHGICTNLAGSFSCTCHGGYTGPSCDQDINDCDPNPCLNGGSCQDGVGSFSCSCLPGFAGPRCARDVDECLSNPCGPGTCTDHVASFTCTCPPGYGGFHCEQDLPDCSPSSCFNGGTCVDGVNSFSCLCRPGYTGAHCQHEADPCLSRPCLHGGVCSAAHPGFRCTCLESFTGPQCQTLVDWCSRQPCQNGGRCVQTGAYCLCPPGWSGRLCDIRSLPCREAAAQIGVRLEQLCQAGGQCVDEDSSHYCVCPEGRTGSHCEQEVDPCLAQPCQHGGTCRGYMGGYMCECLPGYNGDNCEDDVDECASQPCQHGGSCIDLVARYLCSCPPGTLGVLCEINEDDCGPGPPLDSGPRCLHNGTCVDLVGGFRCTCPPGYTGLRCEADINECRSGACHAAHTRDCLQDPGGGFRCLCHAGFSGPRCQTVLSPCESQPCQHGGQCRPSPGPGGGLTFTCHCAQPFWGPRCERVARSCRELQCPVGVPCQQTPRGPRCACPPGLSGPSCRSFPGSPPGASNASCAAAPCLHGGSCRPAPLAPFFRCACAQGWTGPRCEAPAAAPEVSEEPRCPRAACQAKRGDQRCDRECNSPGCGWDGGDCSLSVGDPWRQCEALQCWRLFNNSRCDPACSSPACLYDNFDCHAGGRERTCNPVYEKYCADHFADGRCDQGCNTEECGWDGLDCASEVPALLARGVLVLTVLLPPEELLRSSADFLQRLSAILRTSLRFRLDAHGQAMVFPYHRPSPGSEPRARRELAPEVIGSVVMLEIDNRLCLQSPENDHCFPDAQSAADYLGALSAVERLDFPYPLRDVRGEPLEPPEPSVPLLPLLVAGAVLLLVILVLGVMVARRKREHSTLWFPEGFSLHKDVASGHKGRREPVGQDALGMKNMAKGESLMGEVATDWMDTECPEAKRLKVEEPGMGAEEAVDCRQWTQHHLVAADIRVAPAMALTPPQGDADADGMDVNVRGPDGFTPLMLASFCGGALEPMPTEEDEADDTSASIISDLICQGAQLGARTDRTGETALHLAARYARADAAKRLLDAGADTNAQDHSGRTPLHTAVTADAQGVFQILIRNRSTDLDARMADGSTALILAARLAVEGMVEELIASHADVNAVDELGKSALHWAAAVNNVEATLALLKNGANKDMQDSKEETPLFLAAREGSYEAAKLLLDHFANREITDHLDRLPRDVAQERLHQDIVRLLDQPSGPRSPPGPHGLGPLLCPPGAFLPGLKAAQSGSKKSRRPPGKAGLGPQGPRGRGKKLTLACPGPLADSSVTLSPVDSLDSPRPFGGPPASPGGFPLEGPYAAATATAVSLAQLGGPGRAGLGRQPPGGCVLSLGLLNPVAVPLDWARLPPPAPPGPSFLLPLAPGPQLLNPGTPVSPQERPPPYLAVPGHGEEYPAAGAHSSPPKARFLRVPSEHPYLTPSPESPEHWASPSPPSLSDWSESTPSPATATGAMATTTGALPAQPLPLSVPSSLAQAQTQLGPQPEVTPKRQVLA
The nature of assay [10]: small-molecule microarray binders of probe aEGFR, primary screen, biochemical, biotinylated probe, 635/667 nm fluorescence (AID 1097).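 Further: probe is a biotinylated anti-EGFR antibody binding compounds printed on slides; score combines fluorescence near 667 nm and signal to noise of each spot.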 The note with it: higher = more signal.
The subject of assay [11] is Plasmodium falciparum Sir2 (PF13_0152, Sir2A). Description: pfSir2 binders on small-molecule microarrays, primary screen, biochemical, small-molecule microarray, 635 nm fluorescence (AID 1098).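 Further: score merges spot fluorescence intensity with its signal-to-noise ratio.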 The note with it: small-molecule microarray binding, fluorescence 635 nm; higher = more signal.
A short description of assay [12]: small-molecule microarray binders of probe aDKK1, primary screen, biochemical, biotinylated probe, 635/667 nm fluorescence (AID 1099).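 Further: score merges 667nm spot fluorescence with signal to noise across triplicate slides; reference of the scale not given here.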 The following applies: higher = more signal.
The nature of assay [13]: small-molecule microarray binders of probe aCHRDL2, primary screen, biochemical, biotinylated probe, 635/667 nm fluorescence (AID 1100). The note with it: higher = more signal.
A short description of assay [14]: splicing luciferase reporter signal modulators, primary screen, spliceosome inhibition project, cell-based, HEK293, splice +/- reporter (AID 1101).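 Further: HEK293 cells carrying a splicing-competent luciferase reporter gene; test concentration not given here.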 The note with it: luminescence, 24 h, higher = more signal, called active from +8 up or from −8 down. (A reporter such as luciferase makes a cellular process visible.)
The target of assay [15] is Fibroblast growth factor 10 (Homo sapiens) (UniProt O15520). Description: FGF10 binders on small-molecule microarrays, primary screen, biochemical, small-molecule microarray, 635 nm fluorescence (AID 1102). The note with it: FGF10 binding, fluorescence 635 nm, higher = more signal.
Chain of Fibroblast growth factor 10 (Homo sapiens) (O15520 whole entry, looked up): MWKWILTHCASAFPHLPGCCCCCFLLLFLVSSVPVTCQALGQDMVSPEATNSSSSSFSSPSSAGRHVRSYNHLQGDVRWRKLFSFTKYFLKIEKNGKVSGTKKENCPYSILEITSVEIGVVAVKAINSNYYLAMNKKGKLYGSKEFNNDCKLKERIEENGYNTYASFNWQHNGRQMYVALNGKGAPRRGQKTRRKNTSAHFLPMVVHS
For assay [16], the system named is glycogen synthase kinase-3 (GSK3A per assay name; protocol says GSK3B). As to the kind of experiment: GSK3 binders on small-molecule microarrays, primary screen, biochemical, small-molecule microarray, 635 nm fluorescence, GSK3A (AID 1103). Further: the record names both GSK3A and GSK3B. The note with it: small-molecule microarray binding, fluorescence 635 nm; higher = more signal.
Assay [17] has as its target Epidermal growth factor receptor (Homo sapiens) (UniProt P00533). Description: EGFR binders on small-molecule microarrays, primary screen, biochemical, small-molecule microarray, 635 nm fluorescence (AID 1104).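 Further: score merges 667 nm emission intensity with spot signal to noise over triplicate slides.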 The note with it: EGFR binding, higher = more signal.
The target of assay [18] is Follistatin-related protein 3 (Homo sapiens) (UniProt O95633). As to the kind of experiment: FSTL3 binders on small-molecule microarrays, primary screen, biochemical, small-molecule microarray, 635 nm fluorescence (AID 1105).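 Further: score merges emission near 667 nm and signal to noise per printed spot across three slides.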 The following applies: FSTL3 binding, higher = more signal.
Chain of Follistatin-related protein 3 (Homo sapiens) (O95633 whole entry, looked up): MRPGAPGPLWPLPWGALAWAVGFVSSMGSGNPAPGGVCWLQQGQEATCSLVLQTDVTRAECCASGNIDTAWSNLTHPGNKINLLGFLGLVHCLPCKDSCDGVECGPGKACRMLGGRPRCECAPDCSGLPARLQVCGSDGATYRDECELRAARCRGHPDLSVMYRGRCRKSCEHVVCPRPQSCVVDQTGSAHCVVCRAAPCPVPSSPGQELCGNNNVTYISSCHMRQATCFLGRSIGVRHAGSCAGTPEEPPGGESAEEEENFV
Assay [19] deals with Dickkopf-related protein 1 (Homo sapiens) (UniProt O94907). Description: DKK1 binders on small-molecule microarrays, primary screen, biochemical, small-molecule microarray, 635 nm fluorescence scan (AID 1106).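 Further: score merges emission near 667 nm with signal to noise over three replicate slides.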 The following applies: DKK1 binding, higher = more signal.
Chain of Dickkopf-related protein 1 (Homo sapiens) (O94907 whole entry, looked up): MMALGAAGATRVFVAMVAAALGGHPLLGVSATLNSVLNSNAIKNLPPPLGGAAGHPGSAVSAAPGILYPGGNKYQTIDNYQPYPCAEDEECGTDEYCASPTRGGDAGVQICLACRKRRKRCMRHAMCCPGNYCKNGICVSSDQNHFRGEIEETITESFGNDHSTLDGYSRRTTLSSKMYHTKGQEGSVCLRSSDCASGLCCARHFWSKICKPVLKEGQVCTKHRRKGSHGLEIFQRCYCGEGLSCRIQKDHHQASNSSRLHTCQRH
Assay [20] has as its system Inhibin beta A chain (activin A). Description: INHBA (activin A) binders on microarrays, primary screen, biochemical, small-molecule microarray, 635 nm fluorescence scan (AID 1107).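 Further: mouse activin A protein probed at 4.33 µg/mL on printed slides; score merges bound-protein fluorescence near 667 nm with spot signal-to-noise.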 The following applies: small-molecule microarray binding, higher = more signal.

The source made the active and inactive calls.

Chain of Epidermal growth factor receptor (Homo sapiens) (P00533 whole entry, looked up): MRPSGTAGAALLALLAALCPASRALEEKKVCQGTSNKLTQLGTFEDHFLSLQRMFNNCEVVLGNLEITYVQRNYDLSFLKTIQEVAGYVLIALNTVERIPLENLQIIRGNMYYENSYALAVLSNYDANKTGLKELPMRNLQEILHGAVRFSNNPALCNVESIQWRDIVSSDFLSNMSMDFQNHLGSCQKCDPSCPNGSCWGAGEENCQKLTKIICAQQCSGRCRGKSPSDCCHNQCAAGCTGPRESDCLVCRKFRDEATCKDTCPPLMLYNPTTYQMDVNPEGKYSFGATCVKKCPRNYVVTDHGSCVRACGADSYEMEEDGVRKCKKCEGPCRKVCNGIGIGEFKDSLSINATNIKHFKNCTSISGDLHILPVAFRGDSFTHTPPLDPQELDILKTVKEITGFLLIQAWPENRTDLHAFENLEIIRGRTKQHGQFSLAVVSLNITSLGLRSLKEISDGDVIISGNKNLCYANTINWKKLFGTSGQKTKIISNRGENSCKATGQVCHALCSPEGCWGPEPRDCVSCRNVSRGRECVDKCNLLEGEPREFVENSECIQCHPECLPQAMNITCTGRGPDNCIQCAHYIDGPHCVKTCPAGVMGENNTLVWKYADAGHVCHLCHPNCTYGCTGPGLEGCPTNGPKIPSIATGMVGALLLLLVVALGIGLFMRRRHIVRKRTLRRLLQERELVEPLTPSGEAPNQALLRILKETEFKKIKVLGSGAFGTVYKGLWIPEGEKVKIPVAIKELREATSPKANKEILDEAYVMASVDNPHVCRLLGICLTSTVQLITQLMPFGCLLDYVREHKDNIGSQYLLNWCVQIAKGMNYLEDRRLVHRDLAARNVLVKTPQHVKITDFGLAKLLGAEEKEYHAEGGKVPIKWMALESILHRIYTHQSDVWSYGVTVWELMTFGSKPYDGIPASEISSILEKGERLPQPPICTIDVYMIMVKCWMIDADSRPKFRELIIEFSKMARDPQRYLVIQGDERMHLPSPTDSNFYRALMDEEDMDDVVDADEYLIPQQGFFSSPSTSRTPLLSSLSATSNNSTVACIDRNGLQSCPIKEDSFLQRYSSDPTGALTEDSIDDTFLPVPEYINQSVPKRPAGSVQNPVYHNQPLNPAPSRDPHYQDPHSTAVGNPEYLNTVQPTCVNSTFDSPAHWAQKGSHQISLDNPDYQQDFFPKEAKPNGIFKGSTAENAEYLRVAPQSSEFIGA

`C=CCC(OC(C)=O)[C@@H]1[C@@H](N(Cc2cccc3ccccc23)C(=O)c2cccc3ccccc23)c2cc(OCCCO)ccc2N1C(=O)c1ccc(-c2ccccc2)cc1` (stereo not given in full): the composite z-score is 0.159 in assay [1]; 0.465 in assay [5]; -0.027 in assay [7]; 0.163 in assay [8]; -0.287 in assay [9]; -0.0104 in assay [10]. Moreover, the composite z-score in assay [11] was 0.17; in assay [12], 0.0752; in assay [13], -0.0302; in assay [15], 0.0819; in assay [16], 0.0512; in [17] it was 0.364. In addition, the composite z-score in assay [18] was -0.184; in [19], 0.0116; in [20], 0.855. Further, the z-score in assay [2] is -0.551 (inactive); in [3], 0.169 (inactive); in assay [4], -0.725 (inactive); in assay [6] it was -0.61 (inactive); in assay [14] it was -0.566 (inactive).

As for `[N-]=[N+]=Nc1ccccc1C[C@]1(C(N)=O)N=C(c2ccc(OCCCO)cc2)O[C@H]1c1ccccc1N=[N+]=[N-]`, the composite z-score in assay [1] was 1.55; in assay [5] it was 2.89; in assay [7] it was 0.546; in assay [8], -0.306; in assay [9], 0.877; in assay [10], 0.701. In addition, the composite z-score amounted to 0.902 in assay [11]; 0.504 in [12]; 0.676 in assay [13]; 0.856 in [15]; 0.966 in assay [16]; 0.188 in [17]. Besides, the composite z-score in [18] was -0.0523; in assay [19], -0.442; in [20], 1.25. The z-score is -0.376 (inactive) in assay [2]; -1.28 (inactive) in assay [3]; -0.686 (inactive) in [4]; -0.436 (inactive) in assay [6]; -1.82 (inactive) in [14].

For the compound `CC1CC/C=C\[C@H]2OC34C=CCN(c5ccc(Cl)cc5)C(=O)[C@H]3N(CCCCCO)C(=O)[C@]4(C)C2C(=O)O1` (stereo not given in full), the composite z-score in assay [1] was -0.318; in assay [5] it was -1; in [7] it was -0.233; in assay [8], -1.33; in assay [9], -0.394; in [10], -0.302. Further, the composite z-score in assay [11] is 0.925; in [12] it was -0.153; in assay [13], 0.648; in assay [15], -1.04; in assay [16] it was -0.798; in [17] it was -1.24. Moreover, the composite z-score is -0.888 in assay [18], -1.98 in [19] and -0.497 in assay [20]. Also, the z-score in assay [2] was 0.184 (inactive); in assay [3], 0.177 (inactive); in [4], -0.166 (inactive); in [6] it was -0.367 (inactive); in assay [14], 0.4 (inactive).

With `N#Cc1ccc(NN2C(C(O)c3ccc(F)cc3)C=CC3C(=O)N(c4ccccc4)C(=O)C32)cc1` (stereo not given), the composite z-score in [1] was 1.24; in assay [5], 3.21; in assay [7] it was -0.0477; in [8], -0.868; in assay [9], 0.443; in assay [10] it was -0.257. In addition, the composite z-score in assay [11] is 1.3; in [12], 0.151; in assay [13], 0.581; in assay [15] it was -0.286; in assay [16], -0.0563; in assay [17] it was -0.746. Further, the composite z-score is -0.0131 in assay [18], -0.716 in assay [19] and 0.856 in [20]. Further, the z-score in [2] was 0.537 (inactive); in assay [3] it was 2.45 (inactive); in assay [4], 2.57 (inactive); in assay [6], -0.538 (inactive); in assay [14], 1.52 (inactive).

Take `O=C(NCC(F)(F)F)[C@@H]1c2ccccc2C(=O)N(Cc2cc(F)cc(C(F)(F)F)c2)[C@H]1c1ccc(CO)cc1`: the composite z-score in assay [1] was -0.264; in assay [5] it was 2.29; in [7] it was -0.0998; in [8] it was -1.08; in assay [9], -1.13; in [10], -0.278. Further, the composite z-score in assay [11] was 0.251; in assay [12], -0.0632; in [13] it was 0.941; in assay [15], -0.788; in [16], -0.587; in [17], -1.12. Further, the composite z-score is -1.29 in assay [18], -1.39 in assay [19] and -0.53 in assay [20]. Further, the z-score was 0.0042 (inactive) in assay [2]; -0.793 (inactive) in assay [3]; 0.29 (inactive) in [4]; 0.463 (inactive) in assay [6]; 0.408 (inactive) in assay [14].
